# Laboratory results reported in PubChem BioAssay (Tox21).
# Records with an inconclusive call do not appear. Entries that show only a call come without a potency. Active and inactive are the calls of the source. Unless noted, calls come from the whole dose curve; as a rule, active = well fitted curve in the direction sought with a large enough effect in the repeat runs; inconclusive = weak or mixed curves; inactive = no such curve, though single readings can be large; an effect the other way counts as inactive or inconclusive.
# Assays:
# [1] = biological target: Aryl hydrocarbon receptor (Homo sapiens) (UniProt P35869); test: qHTS assay to identify small molecule that activate the aryl hydrocarbon receptor (AhR) signaling pathway (AID 743085);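 note: HG2L7.5c1 human HepG2 liver cells with stably integrated DRE-driven firefly reporter; series mostly up to about 70 µM; nearly all actives have a fitted effect of over 15% in size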
# Chain of Aryl hydrocarbon receptor (Homo sapiens) (P35869 whole entry, looked up): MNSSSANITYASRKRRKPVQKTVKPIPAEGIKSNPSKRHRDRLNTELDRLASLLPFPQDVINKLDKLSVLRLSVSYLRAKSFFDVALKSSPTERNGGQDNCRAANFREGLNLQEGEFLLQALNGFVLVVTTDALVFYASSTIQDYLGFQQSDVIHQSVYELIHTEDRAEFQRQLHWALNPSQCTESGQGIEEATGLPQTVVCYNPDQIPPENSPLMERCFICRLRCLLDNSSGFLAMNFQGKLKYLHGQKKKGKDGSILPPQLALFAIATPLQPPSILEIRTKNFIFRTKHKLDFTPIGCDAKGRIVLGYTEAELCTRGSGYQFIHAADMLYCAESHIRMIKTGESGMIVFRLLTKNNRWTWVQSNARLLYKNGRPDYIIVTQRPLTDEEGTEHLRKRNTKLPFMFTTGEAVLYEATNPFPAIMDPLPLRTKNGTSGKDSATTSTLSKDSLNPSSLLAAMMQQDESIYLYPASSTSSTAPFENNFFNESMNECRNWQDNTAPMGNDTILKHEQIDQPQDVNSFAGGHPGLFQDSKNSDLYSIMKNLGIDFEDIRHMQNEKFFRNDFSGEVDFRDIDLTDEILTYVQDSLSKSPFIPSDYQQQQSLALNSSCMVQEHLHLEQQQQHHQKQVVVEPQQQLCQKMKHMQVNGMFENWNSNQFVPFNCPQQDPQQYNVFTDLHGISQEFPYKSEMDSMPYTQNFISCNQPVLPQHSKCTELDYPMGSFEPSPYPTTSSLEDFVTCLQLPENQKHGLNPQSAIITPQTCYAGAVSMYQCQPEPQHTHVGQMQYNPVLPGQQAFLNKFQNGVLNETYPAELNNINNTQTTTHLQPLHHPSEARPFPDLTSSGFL
# In short: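 24 h compound exposure, 37C, HepG2-derived HG2L7.5c1 cells with DRE-responsive luciferase. Readouts: fluorescence viability, then luminescence at room temperature after 30 min.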
# [2] = qHTS assay to identify small molecule that activate the aryl hydrocarbon receptor (AhR) signaling pathway - cell viability counter screen (AID 743086); note: nearly all actives have a fitted effect of over 45% in size; note: potency is the fitted concentration of half-maximal effect
# In short: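 Cytotoxicity counter screen: CellTiter-Fluor signal (30 min, 37 C) in 4000 HepG2 cells/well carrying the DRE-luciferase reporter, following 24 h compound exposure at 37 C.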
# [3] = biological target: Peroxisome proliferator-activated receptor gamma (Homo sapiens) (UniProt P37231); test: qHTS assay to identify small molecule antagonists of the peroxisome proliferator-activated receptor gamma (PPARg) signaling pathway (AID 743191; calls by dose curve; note: nearly all actives have a fitted effect of over 30% in size; note: potency is the fitted concentration of half-maximal effect)
# Chain of Peroxisome proliferator-activated receptor gamma (Homo sapiens) (P37231 whole entry, looked up): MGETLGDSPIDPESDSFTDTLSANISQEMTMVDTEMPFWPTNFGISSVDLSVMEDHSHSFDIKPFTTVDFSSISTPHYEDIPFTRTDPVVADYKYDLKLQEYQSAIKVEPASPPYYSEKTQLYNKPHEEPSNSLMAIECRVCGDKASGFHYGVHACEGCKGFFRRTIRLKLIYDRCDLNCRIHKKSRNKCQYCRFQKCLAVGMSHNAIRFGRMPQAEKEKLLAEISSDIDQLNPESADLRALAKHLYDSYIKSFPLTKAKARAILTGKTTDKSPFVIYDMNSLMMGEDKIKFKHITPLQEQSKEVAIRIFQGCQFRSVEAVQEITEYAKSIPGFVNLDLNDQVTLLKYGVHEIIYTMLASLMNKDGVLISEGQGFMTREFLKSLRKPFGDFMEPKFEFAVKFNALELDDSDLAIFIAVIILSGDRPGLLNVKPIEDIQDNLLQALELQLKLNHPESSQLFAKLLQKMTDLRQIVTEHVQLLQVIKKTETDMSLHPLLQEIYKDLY
# In short: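 Beta-lactamase reporter under UAS control in HEK293H PPARg-bla cells; compound treatment 17 h at 37C. Read-out: fluorescence intensity after 1 h room-temperature incubation with LiveBLAzer B/G FRET substrate.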
# [4] = qHTS assay to identify small molecule antagonists of the peroxisome proliferator-activated receptor gamma (PPARg) signaling pathway - cell viability counter screen (AID 743194); conditions: Potency: co-treated with 50 nM rosiglitazone; note: nearly all actives have a fitted effect of over 55% in size; note: potency is the fitted concentration of half-maximal effect
# In short: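 Viability was measured as CellTiter-Glo luminescence in GeneBLAzer PPARg UAS-bla HEK293H cells. These cells had been exposed 17 h at 37 C to compounds together with rosiglitazone at 50 nM final, with the beta-lactamase readout taken in the same wells.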
# [5] = qHTS assay for small molecule agonists of the antioxidant response element (ARE) signaling pathway - cell viability counter screen (AID 743203; calls by dose curve; note: nearly all actives have a fitted effect of over 55% in size; note: potency is the fitted concentration of half-maximal effect)
# In short: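 Viability counter screen: CellTiter-Glo luminescence, read after 30 min at room temperature, in ARE-bla HepG2 wells. Compound exposure lasted 16 h at 37C/5% CO2, following a 5 h pre-incubation of the cells after plating.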
# [6] = qHTS assay for small molecule activators of the heat shock response signaling pathway (AID 743210; active = well fitted activation curve with a large enough effect in the signal ratio in the repeat runs, with a control signal flat, not every such curve was filed as active; the % refers to the signal ratio;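 note: HeLa cells with beta-lactamase reporter driven by heat shock elements; series mostly up to about 63 µM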)
# In short: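 Fluorescence from a cleaved B/G FRET substrate (2.5 h, room temp) reports HSE-driven beta-lactamase in HeLa cells treated 5 h at 37 C with DMSO-dissolved compounds.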
# [7] = qHTS assay to identify small molecule agonists of the peroxisome proliferator-activated receptor delta (PPARd) signaling pathway - cell viability counter screen (AID 743211); note: nearly all actives have a fitted effect of over 55% in size; note: potency is the fitted concentration of half-maximal effect
# In short: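 Luminescent ATP viability assay (CellTiter-Glo, 30 min RT) in UAS-bla HEK293H cells carrying the PPAR delta reporter construct, 3000 cells/well, after a 17 h compound treatment at 37 C.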
# [8] = qHTS assay to identify small molecule antagonists of the peroxisome proliferator-activated receptor delta (PPARd) signaling pathway - cell viability counter screen (AID 743213); note: nearly all actives have a fitted effect of over 50% in size; note: potency is the fitted concentration of half-maximal effect
# In short: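 Same-well viability: cells pre-incubated 5 h, dosed with compound plus 300 nM L165041, kept 17 h at 37 C, FRET substrate 2 h RT, then CellTiter-Glo 30 min RT and luminescence.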
# [9] = qHTS assay to identify small molecule agonists of the farnesoid-X-receptor (FXR) signaling pathway - cell viability counter screen (AID 743218); note: nearly all actives have a fitted effect of over 45% in size; note: potency is the fitted concentration of half-maximal effect
# In short: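 Viability counter screen in the same wells: CellTiter-Glo luminescence, 30 min room-temperature incubation, measured after the beta-lactamase read. Cells were GeneBLAzer FXR-UAS-bla HEK 293T, compound-treated 16 h at 37C.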
# [10] = biological target: Bile acid receptor (Homo sapiens) (UniProt Q96RI1); test: qHTS assay to identify small molecule agonists of the farnesoid-X-receptor (FXR) signaling pathway (AID 743220; active = well fitted activation curve with a large enough effect in the signal ratio in the repeat runs, not every such curve was filed as active; the % refers to the signal ratio)
# Chain of Bile acid receptor (Homo sapiens) (Q96RI1 whole entry, looked up): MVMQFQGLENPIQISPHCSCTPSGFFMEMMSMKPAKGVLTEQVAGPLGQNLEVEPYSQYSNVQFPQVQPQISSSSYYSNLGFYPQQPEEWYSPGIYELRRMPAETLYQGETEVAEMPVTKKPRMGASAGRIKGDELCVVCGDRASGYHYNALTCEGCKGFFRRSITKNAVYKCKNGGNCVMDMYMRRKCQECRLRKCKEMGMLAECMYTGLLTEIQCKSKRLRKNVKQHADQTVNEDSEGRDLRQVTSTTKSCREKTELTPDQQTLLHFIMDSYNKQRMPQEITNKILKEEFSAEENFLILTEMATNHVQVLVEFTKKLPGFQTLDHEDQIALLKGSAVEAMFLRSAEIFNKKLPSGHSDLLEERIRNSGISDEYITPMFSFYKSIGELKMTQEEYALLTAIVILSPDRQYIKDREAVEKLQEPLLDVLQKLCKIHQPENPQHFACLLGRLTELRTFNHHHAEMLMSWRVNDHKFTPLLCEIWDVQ
# In short: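 FXR-UAS-bla HEK 293T cells carrying a UAS-driven beta-lactamase reporter were plated for 5 h at 37C/5% CO2, then exposed to DMSO-dissolved Tox21 10K compounds for 16 h at 37C. A LiveBLAzer B/G FRET substrate was loaded for 2 h at room temperature before fluorescence reading.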
# [11] = biological target: Vitamin D3 receptor (Homo sapiens) (UniProt P11473); test: qHTS assay to identify small molecule agonists of the vitamin D receptor (VDR) signaling pathway (AID 743222; calls by dose curve)
# Chain of Vitamin D3 receptor (Homo sapiens) (P11473 whole entry, looked up): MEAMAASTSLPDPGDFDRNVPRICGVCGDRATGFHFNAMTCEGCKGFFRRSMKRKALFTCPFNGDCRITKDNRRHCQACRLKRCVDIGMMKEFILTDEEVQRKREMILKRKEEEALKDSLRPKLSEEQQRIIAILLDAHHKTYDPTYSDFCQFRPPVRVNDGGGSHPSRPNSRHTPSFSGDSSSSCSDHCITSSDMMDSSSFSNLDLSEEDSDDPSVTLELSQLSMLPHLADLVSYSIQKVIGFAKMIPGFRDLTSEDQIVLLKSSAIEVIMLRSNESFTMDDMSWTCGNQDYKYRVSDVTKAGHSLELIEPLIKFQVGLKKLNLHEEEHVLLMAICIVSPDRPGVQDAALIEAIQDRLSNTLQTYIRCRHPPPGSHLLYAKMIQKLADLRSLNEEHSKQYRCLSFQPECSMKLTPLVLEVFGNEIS
# In short: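 Agonist mode, beta-lactamase reporter: fluorescence from LiveBLAzer B/G FRET substrate (2 h, room temperature) read after 16 h compound treatment at 37 C of VDR-bla cells, which were pre-incubated 4 h after seeding.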
# [12] = qHTS assay to identify small molecule antagonists of the farnesoid-X-receptor (FXR) signaling pathway - cell viability counter screen (AID 743221; active = well fitted cell-killing curve with a large enough effect in the repeat runs, not every such curve was filed as active; note: nearly all actives have a fitted effect of over 50% in size; note: potency is the fitted concentration of half-maximal effect)
# In short: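 In GeneBLAzer FXR-UAS-bla HEK 293T cells stimulated with 50 uM chenodeoxycholic acid (final), compounds acted for 16 h at 37 C. Viability was assessed afterwards by CellTiter-Glo luminescence.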
# [13] = qHTS assay for small molecule activators of the heat shock response signaling pathway - cell viability counter screen (AID 743209); note: nearly all actives have a fitted effect of over 50% in size
# In short: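 Cytotoxicity counter screen run in the same wells as the heat-shock bla reporter assay: HeLa HSE-bla cells, 5 h compound exposure at 37 C, viability read by CellTiter-Glo luminescence.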
# [14] = biological target: Peroxisome proliferator-activated receptor delta (Homo sapiens) (UniProt Q03181); test: qHTS assay to identify small molecule agonists of the peroxisome proliferator-activated receptor delta (PPARd) signaling pathway (AID 743212; calls by dose curve;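 note: HEK293H cells with PPARd UAS beta-lactamase reporter GeneBLAzer system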)
# Chain of Peroxisome proliferator-activated receptor delta (Homo sapiens) (Q03181 whole entry, looked up): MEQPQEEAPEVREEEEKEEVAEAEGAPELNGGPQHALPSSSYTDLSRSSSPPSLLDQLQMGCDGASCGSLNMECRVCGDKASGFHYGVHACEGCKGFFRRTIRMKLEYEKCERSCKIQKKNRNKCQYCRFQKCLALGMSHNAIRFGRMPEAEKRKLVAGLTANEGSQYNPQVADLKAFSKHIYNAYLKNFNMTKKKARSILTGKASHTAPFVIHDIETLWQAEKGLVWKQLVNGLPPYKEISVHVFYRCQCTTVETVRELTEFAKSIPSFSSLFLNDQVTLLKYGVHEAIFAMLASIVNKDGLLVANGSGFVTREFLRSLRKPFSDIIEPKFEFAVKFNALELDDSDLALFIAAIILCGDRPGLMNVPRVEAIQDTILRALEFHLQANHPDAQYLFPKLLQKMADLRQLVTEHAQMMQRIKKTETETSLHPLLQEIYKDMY
# In short: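 Steps: seed PPARd-bla HEK293H cells; incubate 5 h, 37 C, 5% CO2; add compounds in DMSO; incubate, 37 C; add LiveBLAzer B/G FRET substrate; hold 2 h at room temperature; measure fluorescence.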
# [15] = biological target: Bile acid receptor (Homo sapiens) (UniProt Q96RI1); test: qHTS assay to identify small molecule antagonists of the farnesoid-X-receptor (FXR) signaling pathway (AID 743217; active = well fitted inhibition curve with a large enough effect in the signal ratio in the repeat runs, not every such curve was filed as active; the % refers to the signal ratio)
# In short: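 Antagonist mode: chenodeoxycholic acid at 50 uM final stimulates a UAS-driven beta-lactamase reporter in HEK 293T FXR-bla cells during 16 h, 37C compound exposure. Read-out is FRET substrate fluorescence after 2 h at room temperature.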
# [16] = biological target: Vitamin D3 receptor (Homo sapiens) (UniProt P11473); test: qHTS assay to identify small molecule antagonists of the vitamin D receptor (VDR) signaling pathway (AID 743223; active = well fitted inhibition curve with a large enough effect in the signal ratio in the repeat runs, not every such curve was filed as active; the % refers to the signal ratio)
# In short: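 Agonist 1alpha,25-dihydroxyvitamin D3 (3 nM in well) was added with each compound to VDR-bla cells preincubated 4 h. Cells stood 16 h at 37C, then FRET substrate 2 h at room temperature; fluorescence intensity recorded.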
# [17] = qHTS assay to identify aromatase inhibitors - cell viability counter screen (AID 743084);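 note: cells stimulated with testosterone during compound exposure; nearly all actives have a fitted effect of over 55% in size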
# [18] = biological target: Peroxisome proliferator-activated receptor delta (Homo sapiens) (UniProt Q03181); test: qHTS assay to identify small molecule antagonists of the peroxisome proliferator-activated receptor delta (PPARd) signaling pathway (AID 743215; active = well fitted inhibition curve with a large enough effect in the signal ratio in the repeat runs, not every such curve was filed as active; the % refers to the signal ratio;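 note: cells stimulated with agonist L165041 at 300 nM final during compound exposure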; note: potency is the fitted concentration of half-maximal effect)
# In short: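 Agonist L165041 (300 nM final) added with compound to PPARd-bla HEK293H UAS-bla reporter cells; 17 h incubation at 37 C. Read-out: LiveBLAzer FRET substrate, 2 h at room temperature, fluorescence intensity.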
# [19] = biological target: Peroxisome proliferator-activated receptor gamma (Homo sapiens) (UniProt P37231); test: qHTS assay to identify small molecule agonists of the peroxisome proliferator-activated receptor gamma (PPARg) signaling pathway (AID 743094; active = well fitted activation curve with a large enough effect in the signal ratio in the repeat runs, not every such curve was filed as active; the % refers to the signal ratio)
# In short: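 Agonist activity was taken from a beta-lactamase reporter (FRET substrate, 1 h at room temperature) in HEK293H cells carrying a PPARg UAS-bla construct. Compounds in DMSO were incubated 17 h at 37C after a 5 h cell pre-incubation.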
# [20] = qHTS assay for small molecule agonists of the antioxidant response element (ARE) signaling pathway (AID 743202; active = well fitted activation curve with a large enough effect in the signal ratio in the repeat runs, not every such curve was filed as active; the % refers to the signal ratio; note: potency is the fitted concentration of half-maximal effect)
# In short: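 Beta-lactamase reporter activity, read as fluorescence intensity, reflects ARE/Nrf2 pathway induction in HepG2 cells after 16 h compound exposure at 37 C; substrate loading was 2 h at room temperature.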
smiles,measurement,setting,value
O=C(N[C@H](c1ccccc1)[C@@H]1CN2CCC1CC2)c1c(Cl)ccc(C(F)(F)F)c1Cl,Potency,[1],inactive
same,Potency,[2],39.2 µM (active)
same,Potency,[3],4.97 µM (active)
same,Potency,[4],inactive
same,Potency,[5],49.3 µM (active)
same,outcome,[6],inactive
same,Potency,[7],78.8 µM (active)
same,Potency,[8],inactive
same,Potency,[9],70.2 µM (active)
same,outcome,[10],inactive
same,outcome,[11],inactive
C=CC(=O)NCNC(=O)C=C,Potency,[2],inactive
same,Potency,[5],inactive
same,outcome,[6],inactive
same,Potency,[7],inactive
same,Potency,[12],inactive
same,outcome,[11],inactive
CCC(C)(NC(=O)c1cc(Cl)c(C)c(Cl)c1)C(=O)CCl (stereo not given),Potency,[1],inactive
same,Potency,[4],39.1 µM (active)
same,Potency,[5],21.8 µM (active)
same,Potency,[7],49.3 µM (active)
same,Potency,[12],55.3 µM (active)
ClCc1cccc(Cl)c1,Potency,[3],inactive
same,Potency,[4],inactive
same,Potency,[5],inactive
same,Potency,[13],inactive
same,outcome,[6],inactive
same,Potency,[7],inactive
same,outcome,[14],inactive
same,Potency,[8],inactive
same,Potency,[15],inactive
same,outcome,[10],inactive
same,Potency,[12],inactive
same,outcome,[11],inactive
same,outcome,[16],inactive
CC(c1ccc(O)cc1)(c1ccc(O)cc1)c1ccc(O)cc1,Potency,[17],inactive
same,Potency,[3],21.9 µM (active)
same,Potency,[13],inactive
same,Potency,[8],inactive
same,Potency,[18],4.9 µM (active)
same,outcome,[11],inactive
NCCCNCCCN,Potency,[1],inactive
same,Potency,[2],inactive
same,Potency,[4],inactive
same,Potency,[5],inactive
same,outcome,[6],inactive
same,outcome,[11],inactive
CN1[C@@H]2CC[C@H]1CC(OC(=O)c1cc(Cl)cc(Cl)c1)C2 (stereo not given in full),Potency,[17],inactive
same,Potency,[19],inactive
same,Potency,[3],inactive
same,Potency,[13],inactive
same,outcome,[6],inactive
same,Potency,[7],inactive
same,outcome,[14],inactive
same,Potency,[18],inactive
CN1C[C@H](CNC(=O)OCc2ccccc2)C[C@@H]2c3cccc4c3c(cn4C)C[C@H]21,Potency,[2],29.8 µM (active)
same,Potency,[3],inactive
same,Potency,[4],26.6 µM (active)
same,Potency,[13],inactive
same,outcome,[6],inactive
same,Potency,[7],26.6 µM (active)
same,Potency,[8],13.3 µM (active)
same,Potency,[9],13.3 µM (active)
COC1=CC(=O)O[C@@H](CCc2ccccc2)C1,Potency,[1],inactive
same,Potency,[2],inactive
same,Potency,[4],inactive
same,Potency,[5],inactive
same,Potency,[13],inactive
same,outcome,[6],inactive
same,Potency,[7],inactive
same,outcome,[14],inactive
same,Potency,[8],inactive
same,Potency,[9],inactive
same,outcome,[11],inactive
CCn1cc[n+](C)c1,Potency,[2],inactive
same,Potency,[4],inactive
same,Potency,[20],inactive
same,Potency,[5],inactive
same,Potency,[13],inactive
same,Potency,[7],inactive
same,Potency,[8],inactive
same,Potency,[9],inactive
same,Potency,[12],inactive
CC(C)O.CC(C)O.OCCN(CCO)CCO.OCCN(CCO)CCO.[Ti],Potency,[2],inactive
same,Potency,[4],inactive
same,Potency,[5],inactive
same,Potency,[13],inactive
same,Potency,[7],inactive
same,Potency,[8],inactive
same,Potency,[9],inactive
CC1Sc2c(C(=O)O)c(=O)c3cc(F)c(N4CCNCC4)cc3n21 (stereo not given),Potency,[4],inactive
same,Potency,[20],inactive
same,Potency,[5],inactive
same,Potency,[13],inactive
same,outcome,[6],inactive
same,outcome,[14],inactive
same,Potency,[8],inactive
same,Potency,[18],inactive
same,Potency,[15],inactive
same,Potency,[9],inactive
same,outcome,[10],inactive
same,Potency,[12],inactive
same,outcome,[11],inactive
C=C(C#N)CCC#N,Potency,[2],inactive
same,Potency,[3],inactive
same,Potency,[4],inactive
same,Potency,[13],inactive
same,outcome,[6],inactive
same,Potency,[7],inactive
same,Potency,[9],inactive
same,Potency,[12],inactive
same,outcome,[11],inactive
O=[Se]=O,Potency,[17],inactive
same,Potency,[3],inactive
same,Potency,[20],8.58 µM (active)
same,Potency,[5],inactive
same,Potency,[13],inactive
same,outcome,[6],inactive
same,Potency,[7],inactive
same,Potency,[8],inactive
same,Potency,[15],inactive
same,Potency,[9],inactive
same,outcome,[10],inactive
same,Potency,[12],inactive
same,outcome,[11],inactive
same,outcome,[16],inactive
Cc1ccc(-c2c(Cl)nc(C#N)n2S(=O)(=O)N(C)C)cc1,Potency,[1],inactive
same,Potency,[2],inactive
same,Potency,[19],inactive
same,Potency,[13],inactive
same,outcome,[11],inactive
CC(=O)c1cc2c(cc1C)C(C)(C)C(C)CC2(C)C (stereo not given),Potency,[2],inactive
same,Potency,[4],inactive
same,Potency,[5],inactive
same,outcome,[6],inactive
same,Potency,[7],inactive
same,outcome,[14],inactive
same,Potency,[9],inactive
same,outcome,[10],inactive
same,Potency,[12],inactive
